B1: PhoQ; a variant is named by its letters at X, in order, P23837 (parent)
chain: MKKLLRLFFPLSLRVRFLLATAAVVLVLSLAYGMVALIGYSVSFDKTTFRLLRGESNLFYTLAKWENNKLHVELPENIDKQSPTMTLIYDENGQLLWAQRDVPWLMKMIQPDWLKSNGFHEIEADVNDTSLLLSGDHSIQQQLQEVREDDDDAEMTHSVAVNVYPATSRMPKLTIVVVDTIPVELKSSYMVWSWFIYVLSANLLLVIPLLWVAAWWSLRPIEALAKEVRELEEHNRELLNPATTRELTSLVRNLNRLLKSERERYDKYRTTLTDLTHSLKTPLXXLQXXLRSLRSEKMSVSDAEPVMLEQISRISQQIGYYLHRASMRGGTLLSRELHPVAPLLDNLTSALNKVYQRKGVNISLDISPEISFVGEQNDFVEVMGNVLDNACKYCLEFVEISARQTDEHLYIVVEDDGPGIPLSKREVIFDRGQRVDTLRPGQGVGLAVAREITEQYEGKIVAGESMLGGARMEVIFGRQHSAPKDE

In all, about 140,000 sequences were measured (“enrichment ratio after two sorts for PhoP signalling”: median about 0, highest 2% from about 11 on). This is one part of a sample in which the highest values are shown more often than they occur. Some results are limits rather than exact numbers.

The variants in the assay derive from B1. The assay can be described thus: enrichment ratio after two sorts for PhoP signalling (ratio (wild type AVST 3.29)); higher = more functional. The following applies: with PhoP (E. coli).
Turning to VGDP, the enrichment ratio is at most 0.25.
With RAMR the figure was at most 0.25.
With YTYM the figure was at most 0.25; with WMWP, at most 0.25; with SYVC, 0.486.
With SDVG the figure was 1.53; with TDIC, 14.4; with STIC, 13.
For the variant SCIC, the enrichment ratio came to 7.92.
Under YTIC stands at most 0.25; under KDVC, at most 0.25.
Under KSIC stands at most 0.25; under LTIC, at most 0.25.
Under SDVC stands 11.5.
Take TDVC: the enrichment ratio came to 24.1.
With TDVG the figure was 4.14; with NESI, at most 0.25.
Turning to PFYL, the enrichment ratio is at most 0.25.
Under GFIL stands at most 0.25.
With INEF the figure was at most 0.25; with MTNK, at most 0.25; with IERL, at most 0.25.
Under MGNR stands at most 0.25; under FHQW, at most 0.25.
For WMHQ, the enrichment ratio was at most 0.25.
Under VIIW stands at most 0.25.
Under SDRC stands at most 0.25; under SDIC, 15.1.
Under SYIC stands 0.411.
With VCHE, the enrichment ratio was at most 0.25.
Under GIRT stands at most 0.25; under ASWM, at most 0.25.
Under ASPM stands 0.773.
For ASAY, the enrichment ratio was determined as 4.58.
With ASTM the figure was 12.3.
Under ASDH stands at most 0.25.
With ASGM the figure was 22.7.
On to ASGD, for which the enrichment ratio was at most 0.25.
Under ASAM stands 20.2.
With ASRM, the enrichment ratio was at most 0.25.
With TKYS the figure was at most 0.25.
NHDM: the enrichment ratio is at most 0.25.
With KGIG the figure was at most 0.25; with IWNF, at most 0.25; with ETES, at most 0.25.
With IRLA the figure was 0.272.
Under GMFY stands at most 0.25.
As to FLEE, the enrichment ratio is at most 0.25.
Take PCYL: the enrichment ratio is at most 0.25.
Under FIHC stands at most 0.25; under LFFW, at most 0.25; under MMQI, at most 0.25.
With KMQS the figure was at most 0.25.
With NMQS the figure was at most 0.25; with TMQP, at most 0.25.
For the variant TMQI, the enrichment ratio was 12.3.
With TMQS the figure was 14.3; with KESH, at most 0.25.
Under VQMH stands at most 0.25; under RVAL, at most 0.25; under VFSS, at most 0.25.
For CFSS, the enrichment ratio amounted to 11.9.
With TFSK the figure was at most 0.25; with TFSS, 11.4.
Under TGSS stands 11; under WFSS, at most 0.25; under LGDN, at most 0.25.
With FQYK the figure was at most 0.25.
SISM: the enrichment ratio is 16.
As for SNSF, the enrichment ratio was 10.8.
Under KYSM stands at most 0.25; under SVRM, at most 0.25; under ITSM, 2.11.
Under STSM stands 16.4; under SISF, 10.7.
With SVGM the figure was 9.35; with LTSM, at most 0.25; with SNSM, 33.4.
With SVSM, the enrichment ratio came to 13.3.
With HVDL the figure was at most 0.25; with YFNP, at most 0.25; with PTIT, at most 0.25.
With IFSN the figure was at most 0.25; with KGDF, at most 0.25; with SSSF, 10.
Consider SQSM, for which the enrichment ratio stood at 15.9.
Under FCSM stands 0.747; under SCSM, 14.5.
With SMHF the figure was at most 0.25; with SDSM, 1.33; with SSSM, 14.8.
With NSSM the figure was 0.911; with SCSF, 9.85; with SRSM, 0.977.
For SMSF, the enrichment ratio was 5.95.
With SMSM the figure was 12.4.
Under SGVE stands at most 0.25; under SWGV, at most 0.25.
Under IDET stands at most 0.25.
As to RIHD, the enrichment ratio is at most 0.25.
Under LNHQ stands at most 0.25; under IEMK, at most 0.25; under EVHQ, at most 0.25.
Under SPSM stands at most 0.25; under NVSM, at most 0.25; under TTSM, 14.8.
Under TVSM stands 37.3.
In the case of YTSM, the enrichment ratio stood at 1.02.
Under MMSM stands 7.2.
With SGSF the figure was 1.84; with KSSM, at most 0.25.
Under TSSM stands 24.4; under KQSM, at most 0.25; under SGSM, 12.7.
KQAV: the enrichment ratio was at most 0.25.
With DAHD the figure was at most 0.25.
Under QSHT stands at most 0.25; under PIQW, at most 0.25.
Consider FMCI, for which the enrichment ratio was at most 0.25.
Under MYGI stands at most 0.25.
For ICFI, the enrichment ratio is at most 0.25.
Under VCSA stands at most 0.25; under YCHV, at most 0.25.
With HSSA the figure was at most 0.25; with SMEV, at most 0.25.
As to MVAK, the enrichment ratio came to 5.7.
On to MVWM, for which the enrichment ratio came out at 0.553.
As to GVAM, the enrichment ratio amounted to 15.2.
Under GVTM stands 8.91; under NVAK, at most 0.25; under MVPM, at most 0.25.
With MVAM the figure was 39.4; with GVAK, 11.7; with GVPM, at most 0.25.
Under SAME stands 0.508; under WCYN, at most 0.25; under KFKF, at most 0.25.
GTRF: the enrichment ratio is at most 0.25.
Under TSNL stands 12.5; under KSNL, at most 0.25; under FSNL, at most 0.25.
With TSNN the figure was 12.2; with LCNN, at most 0.25.
Under KSNN stands at most 0.25.
For the variant LVAI, the enrichment ratio is at most 0.25.
Under NFCN stands at most 0.25; under HVSV, at most 0.25; under KCSV, at most 0.25.
Under TCAV stands 13.4; under KCAV, at most 0.25; under TCAH, 11.7.
With KCEF the figure was at most 0.25.
Take TCAE: the enrichment ratio was at most 0.25.

The values above are taken from a collection of fitness landscapes (doi:10.1126/science.1257360).
